Data published in PubChem BioAssay (Tox21).
Inconclusive results are not listed. Calls of active or inactive are those of the source. Unless noted, calls come from the whole dose curve; as a rule, active = well fitted curve in the direction sought with a large enough effect in the repeat runs; inconclusive = weak or mixed curves; inactive = no such curve, though single readings can be large; an effect the other way counts as inactive or inconclusive.

What was measured:
[1] = A CellTox Green Cytotoxicity Assay to monitor cytotoxicity in HepG2 cells - 0 hour (AID 1224882); note: nearly all actives have a fitted effect of over 35% in size
Method in brief: (§1)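 HepG2 cells, 600/well, preincubated 5 h with CellTox Green dye, then exposed to Tox21 compounds in DMSO at 37 C for up to 40 h. Dead-cell DNA fluorescence read at the indicated time point.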

[2] = A CellTox Green Cytotoxicity Assay to monitor cytotoxicity in HepG2 cells - 32 hour (AID 1224883); note: nearly all actives have a fitted effect of over 50% in size
Method in brief: as §1

[3] = A CellTox Green Cytotoxicity Assay to monitor cytotoxicity in HEK293 cells - 8 hour (AID 1224884); note: nearly all actives have a fitted effect of over 35% in size
Method in brief: (§2)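 HEK293 cells, 600/well, were preincubated 5 hours and then exposed to compounds at 37 C for up to 40 hours. A cell-impermeant cyanine dye staining dead-cell DNA was read by fluorescence at 0, 8, 16, 24, 32 and 40 h time points.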

[4] = qHTS RealTime-Glo MT Cell Viability Assay in HepG2 cells - 16 hour (AID 1224885); note: nearly all actives have a fitted effect of over 50% in size
Method in brief: (§3)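 HepG2 suspension premixed with RealTime-Glo reagents is plated at 600 cells per well and left 5 h at 37 C/5% CO2. Compounds in DMSO then go in, and bioluminescence reflecting viable cell number is recorded over 40 h.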

[5] = qHTS RealTime-Glo MT Cell Viability Assay in HEK293 cells - 24 hour (AID 1224886); note: top concentration of the series differs between compounds; nearly all actives have a fitted effect of over 50% in size
Method in brief: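 Reads taken at 0, 8, 16, 24, 32 and 40 h from the same wells. HEK293 cells (600/well) carried RealTime-Glo reagents from seeding, with compound added after a 5 h settle at 37 C.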

[6] = qHTS RealTime-Glo MT Cell Viability Assay in HEK293 cells - 8 hour (AID 1224887); note: top concentration of the series differs between compounds; nearly all actives have a fitted effect of over 50% in size
Method in brief: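 600 cells/well were plated with the nonlytic NanoLuc/prosubstrate reagent, pre-incubated 5 h, then given 23 nL of compound in DMSO. Incubation at 37 C for 40 h, with luminescence from viable-cell-reduced substrate read repeatedly from 0 h.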

[7] = A CellTox Green Cytotoxicity Assay to monitor cytotoxicity in HEK293 cells - 16 hour (AID 1224888); note: nearly all actives have a fitted effect of over 35% in size
Method in brief: as §2

[8] = qHTS RealTime-Glo MT Cell Viability Assay in HepG2 cells - 0 hour (AID 1224889); note: nearly all actives have a fitted effect of over 50% in size
Method in brief: as §3

[9] = A CellTox Green Cytotoxicity Assay to monitor cytotoxicity in HepG2 cells - 8 hour (AID 1224890); note: nearly all actives have a fitted effect of over 45% in size
Method in brief: as §1

[10] = qHTS assay to identify small molecule antagonists of the estrogen receptor alpha (ER-alpha) signaling pathway using the BG1 cell line in the presence of 0.1 nM 17-beta-estradiol - cell viability counter screen (AID 1259241); note: nearly all actives have a fitted effect of over 40% in size
Method in brief: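 Live-cell protease activity (CellTiter-Fluor fluorescence, 30 min) was read in the same wells after VM7Luc4E2 cells had been exposed to compounds with 0.1 nM 17beta-estradiol for 22 hr at 37C.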

[11] = qHTS assay to identify small molecule antagonists of the androgen receptor (AR) signaling pathway using the MDA cell line in the presence of 0.5 nM R1881 - cell viability counter screen (AID 1259242); note: nearly all actives have a fitted effect of over 45% in size
Method in brief: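 MDA-kb2 cells (MMTV-luciferase, AR/GR responsive) were treated with compounds plus 0.5 nM R1881 (final) for 16 hr at 37C, 0% CO2. Viability was then read in the same wells as live-cell protease fluorescence (CellTiter-Fluor, 30 min).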

[12] = qHTS assay to identify small molecule HDAC inhibitors (AID 1259364); note: top concentration of the series differs between compounds; nearly all actives have a fitted effect of over 45% in size
Method in brief: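 Wild-type HCT-116 cells, plated overnight at 37 C, exposed to compounds 2 hr at 37 C; luminogenic HDAC-Glo substrate then added 30 min at room temperature. Luminescence reports relative endogenous class I/II HDAC activity.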

[13] = qHTS assay to identify small molecule HDAC inhibitors - cell viability counter screen (AID 1259365)
Method in brief: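 HCT-116 (wild type), 1,500 cells/well, overnight 37C/5% CO2; compound in DMSO 2hr; CellTiter-Glo 30min RT; luminescence read.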

[14] = qHTS assay to identify small molecule agonists of the sonic hedgehog signaling (Shh) pathway - cell viability counter screen (AID 1259366); note: nearly all actives have a fitted effect of over 50% in size
Method in brief: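 CellTiter-Fluor fluorescence read-out, 1 hr at 37C, added after 23hr compound exposure. Cells: 3T3 Gli1-Luc, an NIH/3T3 clone with stably integrated Gli1-Luc reporter, plated 4hr before compound.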

[15] = qHTS assay to identify small molecule antagonists of the sonic hedgehog signaling (Shh) pathway - cell viability counter screen (AID 1259367); note: nearly all actives have a fitted effect of over 55% in size
Method in brief: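 After a 4 hr settling period, 3T3 Gli1-Luc cells were treated with DMSO-dissolved chemicals and conditioned medium, kept 24 hr at 37C in 5% CO2, and assayed for viability by CellTiter-Fluor fluorescence following 1 hr reagent incubation.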

[16] = qHTS assay to identify small molecule agonists of the sonic hedgehog signaling (Shh) pathway (AID 1259368; calls by dose curve;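 note: NIH/3T3-derived 3T3Gli1-Luc cells carrying a stable Gli1-driven firefly luciferase reporter; series mostly up to about 92 µM; nearly all actives have a fitted effect of over 15% in size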)
Method in brief: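 NIH/3T3-derived 3T3Gli1-Luc cells with stably integrated Gli1-driven firefly luciferase, 2,000 cells/well, compounds added after 4 hr. Incubated 24 hr at 37C, 5% CO2; luminescence read after 30 min with luciferase reagent at room temperature.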

[17] = qHTS assay to identify small molecule antagonists of the sonic hedgehog signaling (Shh) pathway (AID 1259369; calls by dose curve; note: nearly all actives have a fitted effect of over 45% in size)
Method in brief: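 NIH/3T3-derived Gli1-Luc reporter cells plated 4 h, dosed with compound, then stimulated with conditioned medium for 24 h at 37 C. Firefly luciferase luminescence read after 30 min with detection reagent at room temperature.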

[18] = molecular target: Estrogen receptor (Homo sapiens) (UniProt P03372); test: qHTS assay to identify small molecule antagonists of the estrogen receptor alpha (ER-alpha) signaling pathway using the BG1 cell line in the presence of 0.1 nM 17-beta-estradiol (AID 1259244); note: nearly all actives have a fitted effect of over 50% in size
Method in brief: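 VM7Luc4E2 cells (endogenous full-length ER-alpha, 4×ERE-luciferase), kept 5 days in phenol red-free, charcoal-stripped FBS medium; 4,000 cells/well. Compounds added with 0.1 nM (final) 17beta-estradiol, 22 hr at 37C; luminescence read with ONE-Glo after 30 min.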

[19] = qHTS assay to identify small molecule phospholipidosis (PLD) inducers (AID 1259344; active = well fitted curve in the direction sought with a large enough effect; an effect the other way counts as inactive or inconclusive)
Method in brief: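 HepG2 cells grown on collagen I take up LipidTOX Red while exposed to compound for 24 h; after fixation they are imaged at 20x and pit metrics are extracted.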

Measured: Potency

Estrogen receptor (Homo sapiens), sequence (P03372 whole entry, looked up): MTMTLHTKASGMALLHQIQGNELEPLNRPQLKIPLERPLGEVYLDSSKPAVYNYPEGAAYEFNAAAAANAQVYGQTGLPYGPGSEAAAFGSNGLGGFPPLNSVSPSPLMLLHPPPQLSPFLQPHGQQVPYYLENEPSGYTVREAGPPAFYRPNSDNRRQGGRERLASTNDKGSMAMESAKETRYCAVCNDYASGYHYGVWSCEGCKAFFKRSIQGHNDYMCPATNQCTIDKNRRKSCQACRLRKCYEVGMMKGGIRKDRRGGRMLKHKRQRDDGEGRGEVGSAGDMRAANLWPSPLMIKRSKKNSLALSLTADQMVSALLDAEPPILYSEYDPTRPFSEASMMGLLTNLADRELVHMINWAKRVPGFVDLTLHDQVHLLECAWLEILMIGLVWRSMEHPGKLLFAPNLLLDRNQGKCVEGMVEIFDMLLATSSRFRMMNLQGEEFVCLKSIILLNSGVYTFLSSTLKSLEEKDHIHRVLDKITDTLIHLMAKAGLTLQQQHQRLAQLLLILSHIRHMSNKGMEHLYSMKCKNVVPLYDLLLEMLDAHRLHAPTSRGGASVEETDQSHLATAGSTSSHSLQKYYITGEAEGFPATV

CCCC(C)C(=O)OCC (stereo not given)
inactive: [1] | [2] | [3] | [4] | [5] | [6] | [7] | [8] | [9] | [10] | [11] | [12] | [13] | [14] | [15] | [16] | [17]

CO[Si](C)(OC)c1ccccc1
inactive: [1] | [2] | [3] | [4] | [5] | [6] | [7] | [8] | [9] | [10] | [11] | [12] | [13] | [14] | [15] | [17]

O=C(O)CNC(=O)c1ccc(CO)o1
inactive: [1] | [2] | [3] | [4] | [5] | [6] | [7] | [8] | [9] | [10] | [11] | [12] | [13] | [14] | [16] | [17]

Cc1ncc([C@@H](CCCCCCc2ccc3c(n2)NCCC3)CC(=O)O)cn1
inactive: [1] | [2] | [3] | [4] | [5] | [6] | [7] | [8] | [9] | [10] | [11] | [18] | [12] | [13] | [16] | [17]

CCNS(=O)(=O)c1ccc(C)cc1
inactive: [1] | [2] | [3] | [4] | [5] | [6] | [7] | [8] | [9] | [10] | [11] | [12] | [13] | [14] | [15] | [16] | [17]

OCCc1ccccn1
inactive: [1] | [2] | [3] | [4] | [5] | [6] | [7] | [8] | [9] | [10] | [11] | [12] | [13] | [14] | [15] | [17]

O=[N+]([O-])c1ccc(/C=N\O)o1
inactive: [1] | [2] | [3] | [4] | [5] | [6] | [7] | [8] | [9] | [10] | [11] | [19] | [12] | [14] | [16]

NC(CCC(=O)O)C(=O)O (stereo not given)
inactive: [1] | [2] | [3] | [4] | [5] | [6] | [7] | [8] | [9] | [10] | [11] | [18] | [12] | [13] | [14] | [16] | [17]
